Reference: PubChem BioAssay (Tox21)
Inconclusive results are not listed. Activity calls are given as the source filed them. Unless noted, calls follow the shape of the dose curve; as a rule, active = well fitted curve in the direction sought with a large enough effect in the repeat runs; inconclusive = weak or mixed curves; inactive = no such curve, though single readings can be large; an effect the other way counts as inactive or inconclusive.

Key:
[1] = qHTS assay to identify small molecule antagonists of the TGF-beta/Smad signaling pathway - cell viability counter screen (AID 1346824); also: % is scaled to controls: 0 for no effect and ±100 for the full control effect; nearly all actives have a fitted effect of over 50% in size
Summary of the method: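 SBE-bla HEK 293T cells, incubated overnight, then compound plus 0.25 ng/mL TGF-beta1 (stock added) for 5 hr at 37 C. Viability was read in the same wells by CellTiter-Glo luminescence after 30 min at room temperature.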

[2] = qHTS assay to identify small molecule agonists of the TGF-beta/Smad signaling pathway - cell viability counter screen (AID 1346829); also: top concentration of the series differs between compounds; % is scaled to controls: 0 for no effect and ±100 for the full control effect; nearly all actives have a fitted effect of over 45% in size
Summary of the method: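 SBE-bla HEK 293T cells plated overnight, compound exposure 5 hr at 37 C. Viability read in the same wells by CellTiter-Glo luminescence after 30 min at room temperature, following the beta-lactamase read.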

[3] = qHTS assay to identify small molecule agonists of the TGF-beta/Smad signaling pathway (AID 1346859; active = well fitted activation curve with a large enough effect in the signal ratio in the repeat runs, not every such curve was filed as active; the % refers to the signal ratio; also: series mostly up to about 77 µM; % is scaled to controls: 0 for no effect and ±100 for the full control effect)
Summary of the method: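 Dual-wavelength fluorescence (460/530 nm emission) quantified beta-lactamase expression under the Smad binding element in HEK 293T cells following 5 hr compound treatment at 37 C.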

[4] = Caspase-3/7 induction in HepG2 cells by small molecules, qHTS assay (AID 1346978); also: nearly all actives have a fitted effect of over 15% in size; also: potency is read from the fitted curve at half-maximal effect; as to caspase activation: % is scaled to controls: 0 for no effect and ±100 for the full control effect
Summary of the method: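 Wild-type HepG2 cells, 2,000/well, settled 5 hr at 37 C and 5% CO2, then compound-treated for 17 hr; caspase-3/7 activity read by luminescent Caspase-Glo 3/7 after 30 min at room temperature.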

[5] = Caspase-3/7 induction in CHO-K1 cells by small molecules, qHTS assay (AID 1346980); also: % is scaled to controls: 0 for no effect and ±100 for the full control effect; nearly all actives have a fitted effect of over 15% in size
Summary of the method: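 Wild-type CHO-K1 cells exposed to compounds for 17hr at 37 C, 5% CO2. Caspase-3/7 activity then measured by Caspase-Glo 3/7 luminescence after 30min at room temperature.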

[6] = biological target: Cytochrome P450 2D6 (Homo sapiens) (UniProt P10635); test: Cytochrome P450 Family 2 Subfamily D Member 6 (CYP2D6) small molecule antagonists: luciferase reporter qHTS assay (AID 1671196); also: nearly all actives have a fitted effect of over 50% in size; also: potency is read from the fitted curve at half-maximal effect
Summary of the method: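 Inhibition of CYP2D6 was gauged by loss of luminescence, since light produced tracks the luciferin generated from a proluciferin substrate. A 10 min room-temperature preincubation preceded 1 h NADPH-supported turnover.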

[7] = biological target: Cytochrome P450 2C19 (Homo sapiens) (UniProt P33261); test: Cytochrome P450 Family 2 Subfamily C Member 19 (CYP2C19) small molecule antagonists: luciferase reporter qHTS assay (AID 1671197); also: nearly all actives have a fitted effect of over 65% in size; also: potency is read from the fitted curve at half-maximal effect
Summary of the method: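 P450-Glo CYP2C19 system: enzyme-substrate mix with compound 10 min at room temperature, then NADPH regeneration solution, 1 h at 37C. Proluciferin-to-luciferin conversion detected by luminescence after 20 min with detection reagent; ketoconazole as positive control.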

[8] = biological target: Cytochrome P450 2C9 (Homo sapiens) (UniProt P11712); test: Cytochrome P450 Family 2 Subfamily C Member 9 (CYP2C9) small molecule antagonists: luciferase reporter qHTS assay (AID 1671198); also: nearly all actives have a fitted effect of over 50% in size; also: potency is read from the fitted curve at half-maximal effect
Summary of the method: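 P450-Glo proluciferin substrate with CYP2C9 enzyme; 10 min RT preincubation, then NADPH regeneration 1 h at 37C; luciferin detection reagent 20 min RT, luminescence in relative luminescence units.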

[9] = biological target: Voltage-gated inwardly rectifying potassium channel KCNH2 (Homo sapiens) (UniProt Q12809); test: Human Ether-a-go-go-Related Gene (hERG) channel small molecule antagonists: fluorescence cell-based qHTS assay (AID 1671200); also: nearly all actives have a fitted effect of over 50% in size; also: potency is read from the fitted curve at half-maximal effect
Summary of the method: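 First, 1000 cells per well are seeded and cultured overnight at 37 C. Next, FluxOR II dye is loaded for 1 h at room temperature, protected from light. After 10 more minutes, stimulus is added and fluorescence is read.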

[10] = qHTS assay to identify small molecule agonists of the progesterone receptor (PR) signaling pathway - cell viability counter screen (AID 1346799; calls by dose curve; also: potency is read from the fitted curve at half-maximal effect; nearly all actives have a fitted effect of over 45% in size)
Summary of the method: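 Viability was scored by ATP luminescence (CellTiter-Glo, 30 min, room temperature) in the same wells used for the reporter readout, after 16 hr compound exposure of PR-UAS-bla HEK293T cells.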

[11] = biological target: Thyrotropin-releasing hormone receptor (Homo sapiens) (UniProt P34981); test: qHTS assay to identify small molecule antagonists of the thyrotropin-releasing hormone receptor (TRHR) signaling pathway (AID 1346877; active = well fitted inhibition curve with a large enough effect in the repeat runs, not every such curve was filed as active; also: series mostly up to about 51 µM; % is scaled to controls: 0 for no effect and ±100 for the full control effect)
Summary of the method: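 In this cell-based calcium flux format, HEK293 cells expressing TRHR received test compound for 5 min before the agonist TRH (1 nM final). Dye loading lasted 2 h at 37 °C.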

[12] = biological target: Thyrotropin-releasing hormone receptor (Homo sapiens) (UniProt P34981); test: qHTS assay to identify small molecule agonists of the thyrotropin-releasing hormone receptor (TRHR) signaling pathway (AID 1346891; calls by dose curve; also: series mostly up to about 58 µM; % is scaled to controls: 0 for no effect and ±100 for the full control effect)
Summary of the method: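 Kinetic fluorescence (3 min, 1 s intervals) reported intracellular calcium after compound transfer onto TRHR-Hek293 cells pre-loaded with dye for 2 h at 37 °C.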

[13] = Caspase-3/7 induction in CHO-K1 cells by small molecules, qHTS cell viability counter screen (AID 1346979); also: nearly all actives have a fitted effect of over 35% in size; also: potency is read from the fitted curve at half-maximal effect
Summary of the method: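 Seeding: 1,500 CHO-K1 cells/well. Rest: 5hr, 37C. Treatment: compounds in DMSO, 16hr. Read: CellTiter-Fluor, 1hr, fluorescence.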

[14] = Caspase-3/7 induction in HepG2 cells by small molecules, qHTS cell viability counter screen (AID 1346981); also: nearly all actives have a fitted effect of over 30% in size; also: potency is read from the fitted curve at half-maximal effect
Summary of the method: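 Counter screen for cytotoxicity: HepG2 exposed 16 hr to compounds, then CellTiter-Fluor viability signal (fluorescence, 1 hr reagent incubation).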

[15] = biological target: Nuclear receptor subfamily 1 group I member 2 (Homo sapiens) (UniProt O75469); test: Human pregnane X receptor (PXR) small molecule agonists, qHTS assay (AID 1346982); also: nearly all actives have a fitted effect of over 35% in size; also: potency is read from the fitted curve at half-maximal effect
Summary of the method: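 Luminescence (ONE-Glo, 30 min RT) after 24 hr compound exposure of PXR-Luc HepG2 cells; cells rested 5 hr post-plating in 5% charcoal-stripped FBS medium.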

[16] = biological target: Nuclear receptor subfamily 1 group I member 2 (Rattus norvegicus) (UniProt Q9R1A7); test: Rat pregnane X receptor (rPXR) activation by small molecules, qHTS assay (AID 1346983); conditions: rPXR luciferase reporter cells, One-Glo luminescence, 24 h; max activation: hits give high values; also: % is scaled to controls: 0 for no effect and ±100 for the full control effect; nearly all actives have a fitted effect of over 20% in size
Summary of the method: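 Cell-based rPXR activation assay: rPXR cells, 2,000 per well, rested 5hr at 37 C, then exposed to compounds in DMSO for 24 hr at 37 C. Luciferase activity read by One-Glo luminescence after 30 min at room temperature.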

[17] = biological target: Nuclear receptor subfamily 1 group I member 2 (Homo sapiens) (UniProt O75469); test: CYP3A4 induction through human pregnane X receptor (PXR) by small molecules, qHTS assay (AID 1346984); also: % is scaled to controls: 0 for no effect and ±100 for the full control effect; nearly all actives have a fitted effect of over 40% in size
Summary of the method: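 DPX-2 reporter cells; 24h cpd, 37C; Luciferin-IPA 3uM final x3h; One-Glo 30 min RT; lumi read.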

[18] = biological target: Nuclear receptor subfamily 1 group I member 2 (Homo sapiens) (UniProt O75469); test: Human pregnane X receptor (PXR) activation by small molecules, qHTS assay (AID 1346985); also: % is scaled to controls: 0 for no effect and ±100 for the full control effect; nearly all actives have a fitted effect of over 40% in size
Summary of the method: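 DPX-2 cells (HepG2 co-transfected with a PXR response element and a CYP3A4-promoter luciferase construct) were seeded at 2,000 per well, rested 5 hr at 37C, then exposed to DMSO-dissolved compounds for 24 hr. Activation was read as luciferase luminescence.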

[19] = biological target: Cytochrome P450 1A2 (Homo sapiens) (UniProt P05177); test: Cytochrome P450 Family 1 Subfamily A Member 2 (CYP1A2) small molecule antagonists: luciferase reporter qHTS assay (AID 1671199); also: nearly all actives have a fitted effect of over 50% in size; also: potency is read from the fitted curve at half-maximal effect
Summary of the method: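 Signal from luciferin formed by CYP1A2 from a proluciferin substrate is read as luminescence, expressed in relative luminescence units. Compounds sit with enzyme 10 min, NADPH-driven reaction runs 1 h, all at room temperature.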

[20] = Human pregnane X receptor (PXR) small molecule agonists, qHTS cell viability counter screen (AID 1346977); also: nearly all actives have a fitted effect of over 50% in size; also: potency is read from the fitted curve at half-maximal effect
Summary of the method: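 HepG2 cells stably carrying the PXR-Luc reporter are cultured with 5% charcoal-stripped FBS and treated with compounds for 24hr. CellTiter-Fluor is added at 23hr and fluorescence is read after 1hr.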

Cytochrome P450 2D6 (Homo sapiens), sequence (P10635 whole entry, looked up): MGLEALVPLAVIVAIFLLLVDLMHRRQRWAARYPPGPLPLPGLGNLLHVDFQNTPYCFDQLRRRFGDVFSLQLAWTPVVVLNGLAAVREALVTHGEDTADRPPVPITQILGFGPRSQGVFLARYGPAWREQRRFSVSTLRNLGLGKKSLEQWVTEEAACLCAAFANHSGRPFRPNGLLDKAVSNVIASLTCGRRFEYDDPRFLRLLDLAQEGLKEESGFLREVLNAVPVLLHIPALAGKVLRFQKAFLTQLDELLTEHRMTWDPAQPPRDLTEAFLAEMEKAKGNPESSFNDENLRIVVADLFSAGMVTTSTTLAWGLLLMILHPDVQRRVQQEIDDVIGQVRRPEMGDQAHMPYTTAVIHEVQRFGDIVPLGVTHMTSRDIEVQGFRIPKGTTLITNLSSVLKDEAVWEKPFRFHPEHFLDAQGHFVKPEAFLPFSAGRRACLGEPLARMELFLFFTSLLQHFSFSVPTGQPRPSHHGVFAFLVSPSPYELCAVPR
Cytochrome P450 1A2 (Homo sapiens), sequence (P05177 whole entry, looked up): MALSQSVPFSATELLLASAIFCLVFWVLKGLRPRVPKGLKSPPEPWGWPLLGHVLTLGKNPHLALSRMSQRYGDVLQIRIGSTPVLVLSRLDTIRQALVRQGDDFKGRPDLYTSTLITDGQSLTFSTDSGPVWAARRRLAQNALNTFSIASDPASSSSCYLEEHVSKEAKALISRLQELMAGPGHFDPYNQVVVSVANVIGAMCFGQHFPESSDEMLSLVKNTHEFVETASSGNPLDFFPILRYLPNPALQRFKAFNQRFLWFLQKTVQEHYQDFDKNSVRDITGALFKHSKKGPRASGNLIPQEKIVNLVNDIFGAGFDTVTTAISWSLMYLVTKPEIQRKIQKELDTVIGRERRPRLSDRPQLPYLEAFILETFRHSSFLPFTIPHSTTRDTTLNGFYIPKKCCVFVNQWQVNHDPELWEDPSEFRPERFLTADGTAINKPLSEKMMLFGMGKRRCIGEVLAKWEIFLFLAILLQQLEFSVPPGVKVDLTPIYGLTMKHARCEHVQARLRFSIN
Cytochrome P450 2C9 (Homo sapiens), sequence (P11712 whole entry, looked up): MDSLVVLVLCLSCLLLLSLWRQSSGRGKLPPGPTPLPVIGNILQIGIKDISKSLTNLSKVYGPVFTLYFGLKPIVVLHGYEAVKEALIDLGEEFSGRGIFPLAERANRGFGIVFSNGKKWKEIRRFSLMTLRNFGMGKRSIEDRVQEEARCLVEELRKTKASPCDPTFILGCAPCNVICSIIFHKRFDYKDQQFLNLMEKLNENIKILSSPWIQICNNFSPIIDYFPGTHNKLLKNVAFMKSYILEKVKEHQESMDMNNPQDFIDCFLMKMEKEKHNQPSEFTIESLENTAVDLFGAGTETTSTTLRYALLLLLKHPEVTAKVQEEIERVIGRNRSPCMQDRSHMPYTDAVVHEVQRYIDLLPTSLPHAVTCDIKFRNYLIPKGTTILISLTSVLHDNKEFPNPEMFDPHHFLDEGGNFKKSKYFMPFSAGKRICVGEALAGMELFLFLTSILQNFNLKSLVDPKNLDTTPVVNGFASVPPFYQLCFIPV
Thyrotropin-releasing hormone receptor (Homo sapiens), sequence (P34981 whole entry, looked up): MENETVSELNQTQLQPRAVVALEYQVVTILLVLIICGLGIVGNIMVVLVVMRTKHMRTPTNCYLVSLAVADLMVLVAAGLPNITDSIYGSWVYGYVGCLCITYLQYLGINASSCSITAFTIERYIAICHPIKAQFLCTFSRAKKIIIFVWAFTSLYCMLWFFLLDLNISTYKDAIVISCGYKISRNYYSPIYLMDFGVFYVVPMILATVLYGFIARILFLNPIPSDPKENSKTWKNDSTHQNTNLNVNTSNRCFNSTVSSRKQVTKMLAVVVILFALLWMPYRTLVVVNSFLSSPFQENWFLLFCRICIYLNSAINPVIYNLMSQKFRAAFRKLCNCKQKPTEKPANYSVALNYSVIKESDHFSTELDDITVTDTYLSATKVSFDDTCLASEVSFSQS
Cytochrome P450 2C19 (Homo sapiens), sequence (P33261 whole entry, looked up): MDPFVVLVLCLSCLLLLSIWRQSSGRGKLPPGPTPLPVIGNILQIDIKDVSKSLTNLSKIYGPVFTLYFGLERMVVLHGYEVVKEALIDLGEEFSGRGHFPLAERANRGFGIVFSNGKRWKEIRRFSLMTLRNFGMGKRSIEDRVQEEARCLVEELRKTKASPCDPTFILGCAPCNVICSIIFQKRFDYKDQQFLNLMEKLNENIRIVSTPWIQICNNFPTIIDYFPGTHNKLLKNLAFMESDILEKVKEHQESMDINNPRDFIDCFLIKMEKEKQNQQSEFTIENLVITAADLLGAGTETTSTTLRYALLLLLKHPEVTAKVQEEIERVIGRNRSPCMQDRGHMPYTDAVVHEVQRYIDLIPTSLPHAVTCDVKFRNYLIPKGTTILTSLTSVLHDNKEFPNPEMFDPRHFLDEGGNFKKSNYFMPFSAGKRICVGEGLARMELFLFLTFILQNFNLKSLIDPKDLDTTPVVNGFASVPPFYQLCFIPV
Voltage-gated inwardly rectifying potassium channel KCNH2 (Homo sapiens), sequence (Q12809 whole entry, looked up): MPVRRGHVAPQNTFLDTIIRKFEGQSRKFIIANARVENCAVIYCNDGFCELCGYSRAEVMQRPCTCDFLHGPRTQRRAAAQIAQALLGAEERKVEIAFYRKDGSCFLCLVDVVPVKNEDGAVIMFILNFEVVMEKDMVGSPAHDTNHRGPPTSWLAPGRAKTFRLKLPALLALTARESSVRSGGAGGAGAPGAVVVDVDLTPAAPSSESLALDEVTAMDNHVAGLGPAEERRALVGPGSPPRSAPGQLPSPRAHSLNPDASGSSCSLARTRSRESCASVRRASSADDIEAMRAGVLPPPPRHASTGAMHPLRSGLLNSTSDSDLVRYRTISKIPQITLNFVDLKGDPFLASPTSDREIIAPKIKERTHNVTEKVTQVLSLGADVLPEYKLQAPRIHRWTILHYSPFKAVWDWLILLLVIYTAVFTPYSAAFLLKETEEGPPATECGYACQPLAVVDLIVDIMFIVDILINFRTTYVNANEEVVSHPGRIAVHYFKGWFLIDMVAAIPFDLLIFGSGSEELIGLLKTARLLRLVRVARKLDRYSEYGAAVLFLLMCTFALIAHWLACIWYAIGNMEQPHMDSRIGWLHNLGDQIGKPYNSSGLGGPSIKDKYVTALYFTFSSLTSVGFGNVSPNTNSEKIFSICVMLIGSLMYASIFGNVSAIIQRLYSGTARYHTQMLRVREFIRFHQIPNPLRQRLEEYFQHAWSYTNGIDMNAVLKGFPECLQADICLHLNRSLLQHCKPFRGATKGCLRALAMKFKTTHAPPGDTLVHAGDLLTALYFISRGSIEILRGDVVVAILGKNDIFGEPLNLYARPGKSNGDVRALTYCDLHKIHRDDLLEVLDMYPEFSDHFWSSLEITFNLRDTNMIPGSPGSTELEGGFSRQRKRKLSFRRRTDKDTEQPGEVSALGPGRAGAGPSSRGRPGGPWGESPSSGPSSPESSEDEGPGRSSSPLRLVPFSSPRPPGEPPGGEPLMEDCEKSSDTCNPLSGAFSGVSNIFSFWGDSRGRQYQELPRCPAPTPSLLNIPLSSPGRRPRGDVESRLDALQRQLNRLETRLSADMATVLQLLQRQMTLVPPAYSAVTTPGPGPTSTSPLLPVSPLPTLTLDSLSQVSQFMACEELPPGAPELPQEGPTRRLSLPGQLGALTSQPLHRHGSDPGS
Nuclear receptor subfamily 1 group I member 2 (Homo sapiens), sequence (O75469 whole entry, looked up): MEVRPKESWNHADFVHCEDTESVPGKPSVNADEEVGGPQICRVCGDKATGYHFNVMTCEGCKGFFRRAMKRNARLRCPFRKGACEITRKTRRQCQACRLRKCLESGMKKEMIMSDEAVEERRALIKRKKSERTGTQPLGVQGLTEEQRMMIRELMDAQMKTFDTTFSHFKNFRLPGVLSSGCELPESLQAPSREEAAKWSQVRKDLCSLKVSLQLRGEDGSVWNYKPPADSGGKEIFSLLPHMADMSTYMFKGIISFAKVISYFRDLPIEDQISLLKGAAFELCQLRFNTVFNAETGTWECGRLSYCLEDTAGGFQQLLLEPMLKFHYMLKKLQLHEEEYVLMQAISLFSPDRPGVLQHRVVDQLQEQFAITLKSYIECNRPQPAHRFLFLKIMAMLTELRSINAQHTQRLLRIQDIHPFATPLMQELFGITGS
Nuclear receptor subfamily 1 group I member 2 (Rattus norvegicus), sequence (Q9R1A7 whole entry, looked up): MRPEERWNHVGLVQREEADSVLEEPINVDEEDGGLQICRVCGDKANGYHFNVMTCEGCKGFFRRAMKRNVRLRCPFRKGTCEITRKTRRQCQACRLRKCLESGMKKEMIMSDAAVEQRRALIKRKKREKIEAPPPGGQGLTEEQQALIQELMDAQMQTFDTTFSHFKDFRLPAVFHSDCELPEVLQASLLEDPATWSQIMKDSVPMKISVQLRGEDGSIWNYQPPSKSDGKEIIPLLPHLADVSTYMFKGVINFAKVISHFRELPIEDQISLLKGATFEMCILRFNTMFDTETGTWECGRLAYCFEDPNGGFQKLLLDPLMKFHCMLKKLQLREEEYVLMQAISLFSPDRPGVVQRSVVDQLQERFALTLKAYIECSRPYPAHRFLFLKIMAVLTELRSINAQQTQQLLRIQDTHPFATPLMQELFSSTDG

C=CCc1cc(S(=O)(=O)c2ccc(O)c(CC=C)c2)ccc1O
inactive: Potency [1] | Potency [2] | outcome [3] | Potency [4] | Potency [5] | Potency [9]
active: Potency [6] 6.33 µM | Potency [7] 2.24 µM | Potency [8] 0.502 µM

C[C@H]1O[C@@H](O[C@H]2CC[C@@]3(C)[C@H](CC[C@@H]4[C@@H]3C[C@@H](O)[C@]3(C)[C@@H](C5=CC(=O)OC5)CC[C@]43O)C2)C[C@H](O)[C@@H]1O[C@H]1C[C@H](O)[C@H](O[C@H]2C[C@H](O)[C@H](O[C@@H]3O[C@H](CO)[C@@H](O)[C@H](O)[C@H]3O)[C@@H](C)O2)[C@@H](C)O1
active: Potency [10] 0.266 µM
inactive: Potency [11] | Potency [12] | Potency [4] | Potency [13] | Potency [5] | Potency [14] | Potency [15] | max activation [16] 6.34% | Potency [17] | Potency [18] | Potency [6] | Potency [7] | Potency [8] | Potency [9]

CCCCCCCC/C=C\CCCCCCCC(=O)N(CCO)CCO
inactive: Potency [1] | Potency [2] | outcome [3] | Potency [4] | Potency [5]
active: Potency [13] 68.3 µM | Potency [15] 60.9 µM | Potency [7] 19.9 µM

O=C1OC(=O)c2cc(-c3ccc4c(c3)C(=O)OC4=O)ccc21
inactive: Potency [1] | Potency [2] | outcome [3] | Potency [11] | Potency [12] | Potency [4] | Potency [13] | Potency [5] | Potency [14] | Potency [6] | Potency [8] | Potency [9]
active: Potency [7] 8.94 µM | Potency [19] 35.6 µM

O=c1[nH]cccc1O
inactive: Potency [1] | Potency [2] | outcome [3] | Potency [20] | Potency [4] | Potency [5] | Potency [14] | Potency [15] | Potency [7] | Potency [19] | Potency [9]

O=C1CCC/C=C\CCCCCCCCCC1
active: Potency [15] 30.6 µM
inactive: Potency [1] | Potency [2] | outcome [3] | Potency [11] | Potency [12] | Potency [4] | Potency [13] | Potency [5] | Potency [6] | Potency [7]

COc1cc2ncnc(Nc3cccc(Cl)c3)c2cc1OC
inactive: viability change, negative = cytotoxic [1] 0.414% [at 15.8 µM] | activity change, negative = cytotoxicity [2] 9.42% [at 15.8 µM] | activation [3] -4.98% [at 15.8 µM] | activity, negative = inhibition [11] -3.3% [at 10.5 µM] | activation [12] -0.271% [at 11.8 µM] | caspase activation [4] 0.14% [at 19 µM] | activity change, negative = cytotoxicity [13] -12.4% [at 19 µM] | caspase-3/7 activation [5] -2.78% [at 19 µM] | activity change, negative = cytotoxicity [14] -10% [at 19 µM]

O[Si](c1ccccc1)(c1ccccc1)c1ccccc1
inactive: Potency [1] | Potency [2] | outcome [3] | Potency [20] | Potency [4] | Potency [5] | Potency [6] | Potency [19]
active: Potency [13] 30.6 µM | Potency [15] 27.3 µM | Potency [7] 0.502 µM | Potency [8] 0.564 µM

CCSCC
inactive: Potency [1] | Potency [2] | outcome [3] | Potency [11] | Potency [12] | Potency [4] | Potency [13] | Potency [5] | Potency [14] | Potency [6] | Potency [7] | Potency [8] | Potency [19]

Cc1c(Cl)c(=O)oc2cc(O)ccc12
inactive: Potency [1] | Potency [11] | Potency [12] | Potency [4] | Potency [5] | Potency [6] | Potency [8] | Potency [9]
active: Potency [19] 17.8 µM

CN1CCN(C)CC1
inactive: Potency [1] | outcome [3] | Potency [20] | Potency [4] | Potency [5] | Potency [14] | Potency [15] | Potency [6] | Potency [7] | Potency [8] | Potency [19] | Potency [9]

O=S(=O)(O)O
inactive: max activation [16] 0.359%

O=C(CCN1CCC(c2ccccc2)C1)c1ccc2c(c1)OCCO2 (stereo unspecified)
inactive: Potency [1] | outcome [3] | Potency [11] | Potency [12] | Potency [4] | Potency [5] | Potency [14] | max activation [16] -4.55% | Potency [17] | Potency [18]
active: Potency [20] 23.7 µM | Potency [15] 13.3 µM | Potency [6] 2.19 µM

CN1CCN(c2ccccc2/C=C2\SCCN(c3ccc(Cl)c(Cl)c3)C2=O)CC1
active: Potency [20] 27.3 µM | Potency [4] 61.1 µM | Potency [13] 61.1 µM | Potency [14] 61.1 µM | Potency [6] 7.1 µM | Potency [7] 5.03 µM | Potency [8] 10 µM | Potency [9] 2.19 µM

CCCCCCCCCCCCCCCCCC(=O)O
inactive: max activation [16] -4.34%

c1ccc(C[P+](c2ccccc2)(c2ccccc2)c2ccccc2)cc1
active: Potency [20] 24.3 µM | Potency [13] 61.1 µM | Potency [6] 0.252 µM
inactive: Potency [2] | Potency [11] | Potency [12] | Potency [4] | Potency [5] | Potency [8] | Potency [19]

CC(C)(C)c1ccc2c(S(=O)(=O)O)c(C(C)(C)C)ccc2c1
inactive: max activation [16] -3.68%

CCN(CC)C(=S)S
inactive: max activation [16] -4.17%

CCCCCCCCCCCCN1CCCC1=O
active: Potency [13] 61.1 µM | Potency [14] 61.1 µM | Potency [15] 27.3 µM | Potency [7] 35.6 µM | Potency [8] 31.7 µM | Potency [19] 28.3 µM
inactive: Potency [1] | outcome [3] | Potency [11] | Potency [12] | Potency [5] | Potency [6] | Potency [9]

CC1(C)[C@H]2CC[C@]1(C)C(=O)C2
inactive: Potency [1] | outcome [3] | Potency [11] | Potency [12] | Potency [20] | Potency [4] | Potency [5] | Potency [14] | Potency [15] | Potency [6] | Potency [7] | Potency [19] | Potency [9]

Nc1ccc(Oc2cccc(Oc3ccc(N)cc3)c2)cc1
inactive: Potency [1] | outcome [3] | Potency [11] | Potency [12] | Potency [20] | Potency [4] | Potency [5] | Potency [14] | Potency [15] | Potency [19] | Potency [9]
active: Potency [7] 11.2 µM
